# Experimental data: PubChem BioAssay (EPA / NIEHS)
# Where “and” joins values, the source holds several entries; their conditions need not be identical. Identical values can stand only once. Some structures have more than one record in an assay (separate samples or runs), and their calls can disagree. Calls of active or inactive are those of the source. How the source made its calls: active means hit-call score of the fitted dose curve at least 0.9, where 1 is the maximum; inactive means score below 0.9.
# Legend:
# [1] = target: Paired box protein Pax-6 (Homo sapiens) (UniProt P26367); assay: ATG_Pax6_CIS: Attagene CIS-FACTORIAL HepG2 Assay for human Paired Box 6 (PAX6) (AID 2282956); details: HepG2 CIS-FACTORIAL PAX6 reporter transcription, RNA readout; actives raise or lower the signal
# Paired box protein Pax-6 (Homo sapiens), sequence (P26367 whole entry, looked up): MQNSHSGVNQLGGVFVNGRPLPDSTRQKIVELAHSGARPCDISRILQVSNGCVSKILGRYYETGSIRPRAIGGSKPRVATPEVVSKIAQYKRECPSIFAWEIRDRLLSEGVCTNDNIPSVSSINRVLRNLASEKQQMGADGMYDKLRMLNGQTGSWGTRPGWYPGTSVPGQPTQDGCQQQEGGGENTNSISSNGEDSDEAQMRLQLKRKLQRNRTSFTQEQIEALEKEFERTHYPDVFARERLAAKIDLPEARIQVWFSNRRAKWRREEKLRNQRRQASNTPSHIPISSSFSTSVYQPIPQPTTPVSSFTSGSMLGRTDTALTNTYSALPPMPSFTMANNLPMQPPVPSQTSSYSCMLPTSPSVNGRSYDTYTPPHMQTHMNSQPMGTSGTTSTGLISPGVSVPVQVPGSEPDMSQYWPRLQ
# Procedure, shortened: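 After twenty-four hours of chemical exposure, transfected HepG2 cells are harvested for RNA. Cis-promoter reporter transcripts are amplified, fluorescently labelled and sized by capillary electrophoresis, with gain and loss of signal scored against DMSO.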
# [2] = ATG_PXRE_CIS: Attagene CIS-FACTORIAL HepG2 Assay for human Pregnane X Receptor Element (PXRE) (AID 2282957); details: HepG2 Attagene CIS-FACTORIAL PXRE reporter, mRNA; actives raise or lower the signal
# Procedure, shortened: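 Cis-element reporter mRNA in human hepatoma HepG2 cells is measured 24 h post-dosing by RT-PCR, primer-extension labeling and capillary electrophoresis; gain or loss of signal is fitted relative to DMSO.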
# [3] = ATG_PPRE_CIS: Attagene CIS-FACTORIAL HepG2 Assay for human Peroxisome Proliferator-activated Response Element (PPRE) (AID 2282958); details: HepG2 PPRE cis-element reporter, Attagene transcription factor profiling; actives raise or lower the signal
# Procedure, shortened: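 HepG2, transient MRTU transfection (cis promoter elements, endogenous TFs). 24 h dosing. RNA → oligo(dT) RT → PCR → 6-FAM primer extension → HpaI digest → CE. Bidirectional fit vs DMSO.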
# [4] = ATG_RORE_CIS: Attagene CIS-FACTORIAL HepG2 Assay for human RAR-related Orphan Receptor Element (RORE) (AID 2282959); details: HepG2 Attagene cis-factorial RORE reporter, mRNA; actives raise or lower the signal
# Procedure, shortened: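 Transient MRTU transfection of human HepG2 liver cells (FuGene 6); 24 h compound exposure; TriZol RNA, oligo(dT) RT, PCR, FAM labeling, HpaI cut, CE fragment analysis. DMSO = negative control/baseline.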
# [5] = ATG_Sox_CIS: Attagene CIS-FACTORIAL HepG2 Assay for human SRY-box transcription factor (SOX) (AID 2282960); details: HepG2 Attagene cis-factorial SOX reporter, mRNA; actives raise or lower the signal
# Procedure, shortened: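 Endogenous factor activity in human liver HepG2 cells carrying transfected cis-regulated reporter units. RNA taken 24 h post-dose, reverse-transcribed, PCR-amplified and sized by capillary electrophoresis. Gain or loss of signal fitted relative to DMSO.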
# [6] = target: Transcription factor Sp1 (Homo sapiens) (UniProt P08047); assay: ATG_Sp1_CIS: Attagene CIS-FACTORIAL HepG2 Assay for human Specificity Protein 1 (Sp1) (AID 2282961); details: HepG2 Sp1 cis-reporter transcription, actives raise or lower the signal
# Transcription factor Sp1 (Homo sapiens), sequence (P08047 whole entry, looked up): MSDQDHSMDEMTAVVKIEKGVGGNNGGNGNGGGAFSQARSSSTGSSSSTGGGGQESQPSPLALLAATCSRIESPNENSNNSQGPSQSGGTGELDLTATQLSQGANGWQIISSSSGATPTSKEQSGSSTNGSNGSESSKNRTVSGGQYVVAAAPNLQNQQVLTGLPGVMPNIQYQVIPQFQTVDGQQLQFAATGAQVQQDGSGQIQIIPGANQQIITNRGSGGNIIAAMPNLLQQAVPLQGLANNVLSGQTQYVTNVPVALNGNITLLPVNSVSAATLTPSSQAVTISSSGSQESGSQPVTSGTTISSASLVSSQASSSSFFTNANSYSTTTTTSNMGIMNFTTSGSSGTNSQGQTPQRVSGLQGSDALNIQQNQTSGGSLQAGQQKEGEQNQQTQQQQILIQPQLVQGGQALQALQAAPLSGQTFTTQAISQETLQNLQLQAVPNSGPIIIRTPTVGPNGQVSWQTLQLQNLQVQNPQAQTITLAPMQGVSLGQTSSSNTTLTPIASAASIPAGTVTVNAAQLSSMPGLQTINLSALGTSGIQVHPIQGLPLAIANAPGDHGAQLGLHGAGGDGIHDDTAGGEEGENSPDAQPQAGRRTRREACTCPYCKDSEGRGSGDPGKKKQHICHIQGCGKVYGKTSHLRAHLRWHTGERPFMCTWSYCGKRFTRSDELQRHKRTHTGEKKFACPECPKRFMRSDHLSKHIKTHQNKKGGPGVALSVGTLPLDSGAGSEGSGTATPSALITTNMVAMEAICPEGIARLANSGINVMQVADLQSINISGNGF
# Procedure, shortened: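 Transient MRTU-transfected HepG2, 24 h compound exposure. Total RNA → oligo(dT) RT → PCR of reporter → 6-FAM primer extension → HpaI digest → CE. Endpoint fitted both directions vs DMSO.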
# [7] = ATG_SREBP_CIS: Attagene CIS-FACTORIAL HepG2 Assay for human Sterol Regulatory Element Binding (SREBP) (AID 2282962); details: HepG2 Attagene cis-factorial SREBP reporter, mRNA; actives raise or lower the signal
# Procedure, shortened: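 Twenty-four hours after chemical dosing of transfected HepG2 cultures, reporter RNA was converted to cDNA, amplified, end-labelled with 6-FAM and resolved by capillary electrophoresis. Responses were fitted relative to DMSO.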
# [8] = target: Signal transducer and activator of transcription 3 (Homo sapiens) (UniProt P40763); assay: ATG_STAT3_CIS: Attagene CIS-FACTORIAL HepG2 Assay for human Signal Transducer and Activator of Transcription 3 (STAT3) (AID 2282963); details: HepG2, Attagene cis-factorial STAT3 reporter transcription; actives raise or lower the signal
# Signal transducer and activator of transcription 3 (Homo sapiens), sequence (P40763 whole entry, looked up): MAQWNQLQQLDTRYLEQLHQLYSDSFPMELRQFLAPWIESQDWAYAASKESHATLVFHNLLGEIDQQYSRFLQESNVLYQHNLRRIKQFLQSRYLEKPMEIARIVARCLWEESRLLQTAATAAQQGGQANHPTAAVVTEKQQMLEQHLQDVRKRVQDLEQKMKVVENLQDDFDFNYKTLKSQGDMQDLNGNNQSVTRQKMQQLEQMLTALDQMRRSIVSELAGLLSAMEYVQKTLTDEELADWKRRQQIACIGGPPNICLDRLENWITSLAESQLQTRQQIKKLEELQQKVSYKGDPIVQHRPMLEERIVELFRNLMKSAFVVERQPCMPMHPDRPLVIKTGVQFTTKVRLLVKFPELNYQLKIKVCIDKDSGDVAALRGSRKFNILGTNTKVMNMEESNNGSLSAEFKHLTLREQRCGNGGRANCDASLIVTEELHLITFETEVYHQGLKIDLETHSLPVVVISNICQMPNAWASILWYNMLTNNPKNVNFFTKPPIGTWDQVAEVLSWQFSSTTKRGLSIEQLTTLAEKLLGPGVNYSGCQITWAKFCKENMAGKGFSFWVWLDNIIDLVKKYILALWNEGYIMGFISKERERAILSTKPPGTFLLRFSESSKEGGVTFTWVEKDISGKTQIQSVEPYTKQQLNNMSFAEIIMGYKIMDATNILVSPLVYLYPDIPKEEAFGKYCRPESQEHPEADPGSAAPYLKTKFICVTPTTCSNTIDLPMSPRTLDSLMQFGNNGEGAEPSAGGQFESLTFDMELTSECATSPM
# Procedure, shortened: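 Transcript-level reporter assay. HepG2 transient MRTU transfection, 24 h exposure, fluorescence detection after RT-PCR and CE; DMSO baseline.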
# [9] = ATG_TA_CIS: Attagene CIS-FACTORIAL HepG2 Assay for human TA Basal Promoter (AID 2282964); details: HepG2 Attagene CIS-factorial TA basal promoter reporter; actives raise or lower the signal
# Procedure, shortened: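 Transfected HepG2, 24 h compound exposure; RNA → RT-PCR → FAM primer extension → HpaI cut → CE fluorescence. Gain/loss-of-signal fitted against DMSO negative control. Background-control readout.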
# [10] = ATG_PBREM_CIS: Attagene CIS-FACTORIAL HepG2 Assay for human Phenobarbital-responsive Enhancer Module (PBREM) (AID 2282955); details: HepG2 PBREM cis-reporter, Attagene multiplexed transcription; actives raise or lower the signal
# Procedure, shortened: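 Endogenous transcription factors in human liver HepG2 cells drive a PBREM cis-element reporter, whose transcript level after 24 h treatment is quantified by RT-PCR with capillary electrophoresis; activity fitted in both directions against DMSO.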
Structure (SMILES),outcome [1],AC50 [2],AC50 [3],outcome [4],outcome [5],outcome [6],outcome [7],outcome [8],outcome [9],outcome [3],AC50 [4],outcome [10],outcome [2],AC50 [10],AC50 [7],AC50 [1],AC50 [5],AC50 [6],AC50 [9]
COP(=O)(OC)OC=C(Cl)Cl,inactive,21.8 µM (active),22.9 µM (active),inactive,inactive,inactive,inactive,inactive,inactive,–,–,–,–,–,–,–,–,–,–
CCC(C)Nc1c([N+](=O)[O-])cc(C(C)(C)C)cc1[N+](=O)[O-] (stereo unspecified),inactive,3.43 µM (active),–,–,inactive,inactive,inactive,inactive,inactive,inactive,24.1 µM (active),–,–,–,–,–,–,–,–
CC(C)OC(=O)Nc1cccc(Cl)c1,inactive,15.5 µM (active),47.1 µM (active),inactive,inactive,inactive,inactive,inactive,inactive,–,–,–,–,–,–,–,–,–,–
CCS(=O)(=O)c1cccnc1S(=O)(=O)NC(=O)Nc1nc(OC)cc(OC)n1,inactive,60.5 µM (active),–,inactive,inactive,inactive,inactive,inactive,inactive,inactive,–,inactive,inactive,–,–,–,–,–,–
COC(=O)c1ccccc1CS(=O)(=O)NC(=O)Nc1nc(OC)cc(OC)n1,inactive,33.9 µM (active),–,inactive,inactive,inactive,inactive,inactive,inactive,inactive,–,–,inactive,–,–,–,–,–,–
CC1(C)C(C=C(Cl)Cl)C1C(=O)OC(C#N)c1ccc(F)c(Oc2ccccc2)c1 (stereo unspecified),inactive,2.93 µM (active),8.12 µM (active),inactive,inactive,inactive,inactive,inactive,inactive,–,–,–,–,–,–,–,–,–,–
COP(=S)(OC)Oc1ccc(SC)c(C)c1,inactive,10.8 µM (active),–,–,inactive,inactive,–,inactive,inactive,inactive,53.7 µM (active),–,–,39.3 µM (active),24.7 µM (active),–,–,–,–
CCC(C)(NC(=O)c1cc(Cl)c(C)c(Cl)c1)C(=O)CCl (stereo unspecified),inactive,1.58 µM (active),–,inactive,inactive,inactive,inactive,inactive,inactive,inactive,–,inactive,–,–,–,–,–,–,–
Oc1ccc(Cl)cc1Cc1ccccc1,inactive,–,9.13 µM (active) [middle of 6 runs],–,inactive,inactive,inactive,inactive,inactive,inactive,–,–,inactive,–,7.03 µM (active) and 6.32 µM (active),8.56 µM (active),8.2 µM (active),13.4 µM (active),17.5 µM (active)
CNC(=O)CSP(=S)(OC)OC,inactive,–,–,inactive,inactive,inactive,inactive,inactive,inactive,inactive,–,–,inactive,–,–,–,–,–,–
COc1cc(OC)nc(NC(=O)NS(=O)(=O)c2cc(NC=O)ccc2C(=O)N(C)C)n1,inactive,17.1 µM (active),–,inactive,inactive,inactive,inactive,inactive,inactive,inactive,–,–,–,–,–,–,–,–,–
OCCOc1ccccc1,inactive,–,–,inactive,inactive,inactive,inactive,inactive,inactive,inactive,–,–,inactive,–,–,–,–,–,–
CNC(=O)Oc1ccccc1OC(C)C,inactive,–,–,inactive,inactive,inactive,inactive,inactive,inactive,inactive,–,–,inactive,–,–,–,–,–,–
O=C(O)CCCOc1ccc(Cl)cc1Cl,inactive,27.1 µM (active),22.9 µM (active),inactive,inactive,inactive,inactive,inactive,inactive,inactive,–,–,inactive,–,–,–,–,–,–
Clc1ccccc1-c1nnc(-c2ccccc2Cl)nn1,inactive,–,8.03 µM (active),inactive,inactive,inactive,inactive,inactive,inactive,–,–,–,inactive,–,–,–,–,–,–
CCCN(CCOc1c(Cl)cc(Cl)cc1Cl)C(=O)n1ccnc1,inactive,828 nM (active) and 60.9 µM (active),–,inactive,inactive,inactive,inactive,inactive,inactive,inactive,–,inactive,–,2.92 µM (active),11.1 µM (active),–,–,4.43 µM (active),–
O=C(Nc1ccccc1)Nc1cnns1,–,66.5 µM (active),–,inactive,–,–,–,inactive,inactive,inactive,–,–,–,–,50 µM (active),85 µM (active),50 µM (active),21.1 µM (active),–
CCc1ccc(C(=O)NN(C(=O)c2cc(C)cc(C)c2)C(C)(C)C)cc1,inactive,1.28 µM (active),–,inactive,inactive,inactive,inactive,inactive,inactive,inactive,–,–,–,–,–,–,–,–,–
O=C1c2ccccc2C(=O)N1SC(Cl)(Cl)Cl,inactive,15.8 µM (active),–,inactive,inactive,inactive,inactive,inactive,inactive,inactive,–,–,–,–,–,–,–,–,–
O=[N+]([O-])/N=C1\NCCN1Cc1ccc(Cl)nc1,inactive,30.6 µM (active),–,inactive,inactive,inactive,inactive,inactive,inactive,–,–,inactive,–,–,–,–,–,–,–
CNC(=O)Oc1cccc(N=CN(C)C)c1,inactive,–,32.7 µM (active),–,inactive,inactive,–,inactive,inactive,–,90.4 µM (active),–,inactive,–,84.6 µM (active),–,–,–,–
O=C(O)C(F)(F)C(F)(F)C(F)(F)C(F)(F)C(F)(F)C(F)(F)C(F)(F)F,inactive,34.1 µM (active) and 41 µM (active) and 41.5 µM (active),–,–,inactive,inactive,inactive,inactive,inactive,–,–,–,inactive,–,–,–,–,–,–
Cc1cc(C)nc(NC(=O)NS(=O)(=O)c2ccccc2C(=O)OC2COC2)n1,inactive,–,–,inactive,inactive,inactive,–,inactive,inactive,inactive,–,inactive,inactive,–,81.9 µM (active),–,–,–,–
CC1(c2ccc(Oc3ccccc3)cc2)OC(=O)N(Nc2ccccc2)C1=O (stereo unspecified),inactive,2.24 µM (active),1.21 µM (active),inactive,inactive,inactive,inactive,inactive,inactive,–,–,–,–,–,–,–,–,–,–
COc1nn(CSP(=S)(OC)OC)c(=O)s1,inactive,15.6 µM (active),–,inactive,inactive,inactive,inactive,inactive,inactive,inactive,–,–,–,–,–,–,–,–,–
